For one experiment, the target named is Phosphorylase b kinase gamma catalytic chain, skeletal muscle/heart isoform (Homo sapiens) (UniProt Q16816). The note with it: at 0.1 µM.
Sequence of Phosphorylase b kinase gamma catalytic chain, skeletal muscle/heart isoform (Homo sapiens) (Q16816 whole entry, looked up, canonical isoform): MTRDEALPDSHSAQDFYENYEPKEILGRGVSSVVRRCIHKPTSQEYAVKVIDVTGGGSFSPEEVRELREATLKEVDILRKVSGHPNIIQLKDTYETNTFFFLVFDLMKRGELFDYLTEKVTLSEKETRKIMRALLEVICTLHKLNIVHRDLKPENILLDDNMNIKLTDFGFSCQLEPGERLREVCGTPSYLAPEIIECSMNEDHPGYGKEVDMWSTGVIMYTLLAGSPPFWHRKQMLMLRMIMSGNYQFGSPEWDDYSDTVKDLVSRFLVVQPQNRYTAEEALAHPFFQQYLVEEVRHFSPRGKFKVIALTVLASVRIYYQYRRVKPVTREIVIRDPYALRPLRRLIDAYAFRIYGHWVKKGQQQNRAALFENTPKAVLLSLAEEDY
In general, inhibition refers to the drop in the measured response relative to a control, in per cent. With `CCS(=O)(=O)c1ccc(OC)c(Nc2ncc(-c3cccc(-c4ccccc4F)c3)o2)c1`, the inhibition was determined as 1.99%.

Regarding `C/C(Nc1ccc(S(N)(=O)=O)cc1)=C1/C(=O)Nc2ccccc21`, the inhibition came to 5.53%.

Consider `CN(C)CCOc1ccc(-c2cc(-c3ccc4c(c3)CCC4=NO)c(-c3ccncc3)o2)cc1`, for which the inhibition amounted to 1.83%.

As to `CCc1cccc(CC)c1/C=C/c1cncc(C(=O)NC)c1`, the inhibition was 0.98%.

`COc1ccc2cc(-c3c(-c4ccncc4)nc(-c4ccc(S(C)(=O)=O)cc4C)n3C)ccc2c1`: the inhibition stood at 5.34%.

`CCS(=O)(=O)c1ccc(OC)c(Nc2ncc(-c3ccccc3Cl)o2)c1`: the inhibition was found to be 1.33%.

On to `COc1cc2ncn(-c3cc(OCCc4ccccc4)c(C(N)=O)s3)c2cc1OC`, for which the inhibition turned out to be 3.81%.

As to `CN1CCN(CCCNc2nc3ccc(Oc4ccc(NC(=O)Nc5cc(C(F)(F)F)ccc5F)cc4)cc3[nH]2)CC1`, the inhibition was -0.01%.

`Cc1ccc(NC(=O)c2ccoc2)cc1-c1ccc(C(=O)NCC2CC2)cc1`: the inhibition was determined as 3.88%.

Regarding `COc1ccc2cc(-c3c(-c4ccncc4)nc(-c4ccc([S+](C)[O-])cc4C)n3C)ccc2c1` (stereo not drawn), the inhibition was -0.07%.

With `O=C(NCC1CC1)c1ccc(-c2cccc(C(=O)NC3CC3)c2)cc1`, the inhibition amounted to 1.06%.

Turning to `O=C(Nc1n[nH]c2cc(-c3cc(F)ccc3F)ccc12)C1CC1`, the inhibition was 4.9%.

Regarding `COc1cc(N2CCN(C(C)C)CC2)ccc1Nc1nc(Nc2ccc(F)cc2C(=O)NC[C@@H](O)CO)c2cc[nH]c2n1`, the inhibition worked out at 21%.

As for `NC(=O)c1cc(-c2ccncc2)cc(-c2ccccc2)c1N`, the inhibition came out at 5.69%.

In the case of `Fc1ccc(-c2ncn(C3CCNCC3)c2-c2ccnc(Oc3ccc4c(c3)OCO4)n2)cc1`, the inhibition was 6.43%.

Consider `FC(F)(F)c1cccc(Nc2nccc(-c3cnn4nc(-c5ccccc5)ccc34)n2)c1`, for which the inhibition came out at 3.06%.

For the molecule `COc1cc2ncn(-c3cc(OCc4ccccc4C(F)(F)F)c(C(C)=O)s3)c2cc1OC`, the inhibition worked out at 2.96%.

As for `Fc1ccc(-c2ncn(CCCN3CCOCC3)c2-c2ccncc2)cc1`, the inhibition is 1.86%.

Turning to `NS(=O)(=O)c1ccc(Nc2cc(-c3ccc(O)c(F)c3)n[nH]2)cc1`, the inhibition was -0.19%.

Regarding `CN(C)CCCNc1nccc(-c2c(-c3ccc(F)cc3)nn3cc(C(F)(F)F)ccc23)n1`, the inhibition was -0.27%.

`Fc1ccc(-c2c(-c3ccncc3)nc3n2CCS3)cc1`: the inhibition was determined as 4.14%.

As to `O=C(Nc1n[nH]c2nc(-c3ccco3)ccc12)C1CC1`, the inhibition is 1.05%.

Turning to `C[C@@H](Oc1cc(-n2cnc3ccc(OCC4CCN(C)CC4)cc32)sc1C(N)=O)c1ccccc1Cl`, the inhibition is 2.43%.

For `c1ccc(-c2n[nH]cc2-c2ccnc(-c3ccc(OCCN4CCOCC4)cc3)c2)nc1`, the inhibition was determined as 3.14%.

With `O=C1Nc2ccccc2/C1=C/Nc1ccc(-n2cncn2)cc1`, the inhibition was 9.39%.

With `c1ccc(Oc2ccc(Nc3ncc(-c4ccccc4)o3)cc2)cc1`, the inhibition stood at 0.99%.

As to `CCN(CC)Cc1ccc(Nc2nccc(-c3cnn4ncccc34)n2)cc1`, the inhibition came out at 6.04%.

As for `Cc1ccc(C(=O)NC(C)C)cc1-c1ccc(C(=O)NCC2CC2)cc1`, the inhibition was -0.31%.

In the case of `COc1cc2ncn(-c3cc(OCc4cccs4)c(C(N)=O)s3)c2cc1OC`, the inhibition is 3.47%.

With `O=C(Nc1ccc(Oc2ccc3[nH]c(NC(=O)c4ccccc4)nc3c2)cc1)Nc1cc(C(F)(F)F)ccc1F`, the inhibition was 1.45%.

`COc1ccc(-c2ccc3c(NC(=O)C4CC4)n[nH]c3n2)cc1`: the inhibition is 5.12%.

For the molecule `COc1cc(Nc2ncc3c(C)nc(-c4cccc(C(F)(F)F)c4)n3n2)cc(OC)c1OC`, the inhibition was determined as 5.08%.

Take `Fc1ccc(-c2ncn(C3CCNCC3)c2-c2ccnc(Oc3ccc(F)c(F)c3)n2)cc1`: the inhibition was determined as 6.75%.

Take `NS(=O)(=O)c1ccc(N/N=C2\C(=O)Nc3ccc(C(=O)NCCCn4ccnc4)cc32)cc1`: the inhibition worked out at 9.94%.

The next experiment has the same target. The note with it: at 1 µM.
As to `CCS(=O)(=O)c1ccc(OC)c(Nc2ncc(-c3cccc(-c4ccccc4F)c3)o2)c1`, the inhibition was found to be 9.38%.

For the molecule `C/C(Nc1ccc(S(N)(=O)=O)cc1)=C1/C(=O)Nc2ccccc21`, the inhibition was 29.9%.

Regarding `CN(C)CCOc1ccc(-c2cc(-c3ccc4c(c3)CCC4=NO)c(-c3ccncc3)o2)cc1`, the inhibition is 5.45%.

For the molecule `CCc1cccc(CC)c1/C=C/c1cncc(C(=O)NC)c1`, the inhibition came to 3.16%.

Consider `COc1ccc2cc(-c3c(-c4ccncc4)nc(-c4ccc(S(C)(=O)=O)cc4C)n3C)ccc2c1`, for which the inhibition is 5.99%.

As to `CCS(=O)(=O)c1ccc(OC)c(Nc2ncc(-c3ccccc3Cl)o2)c1`, the inhibition came to 1.36%.

As for `COc1cc2ncn(-c3cc(OCCc4ccccc4)c(C(N)=O)s3)c2cc1OC`, the inhibition amounted to 2.4%.

With `CN1CCN(CCCNc2nc3ccc(Oc4ccc(NC(=O)Nc5cc(C(F)(F)F)ccc5F)cc4)cc3[nH]2)CC1`, the inhibition turned out to be 0.68%.

For the molecule `Cc1ccc(NC(=O)c2ccoc2)cc1-c1ccc(C(=O)NCC2CC2)cc1`, the inhibition came out at 1.73%.

As to `COc1ccc2cc(-c3c(-c4ccncc4)nc(-c4ccc([S+](C)[O-])cc4C)n3C)ccc2c1` (stereo not drawn), the inhibition is 0.13%.

For `O=C(NCC1CC1)c1ccc(-c2cccc(C(=O)NC3CC3)c2)cc1`, the inhibition is -2.22%.

For `O=C(Nc1n[nH]c2cc(-c3cc(F)ccc3F)ccc12)C1CC1`, the inhibition worked out at 5.59%.

`COc1cc(N2CCN(C(C)C)CC2)ccc1Nc1nc(Nc2ccc(F)cc2C(=O)NC[C@@H](O)CO)c2cc[nH]c2n1`: the inhibition is 62%.

Take `NC(=O)c1cc(-c2ccncc2)cc(-c2ccccc2)c1N`: the inhibition came to 4.23%.

As for `Fc1ccc(-c2ncn(C3CCNCC3)c2-c2ccnc(Oc3ccc4c(c3)OCO4)n2)cc1`, the inhibition is 6.48%.

For the molecule `FC(F)(F)c1cccc(Nc2nccc(-c3cnn4nc(-c5ccccc5)ccc34)n2)c1`, the inhibition stood at 6.39%.

Take `COc1cc2ncn(-c3cc(OCc4ccccc4C(F)(F)F)c(C(C)=O)s3)c2cc1OC`: the inhibition amounted to 2.39%.

In the case of `Fc1ccc(-c2ncn(CCCN3CCOCC3)c2-c2ccncc2)cc1`, the inhibition was 2.09%.

For `NS(=O)(=O)c1ccc(Nc2cc(-c3ccc(O)c(F)c3)n[nH]2)cc1`, the inhibition amounted to 16%.

For `CN(C)CCCNc1nccc(-c2c(-c3ccc(F)cc3)nn3cc(C(F)(F)F)ccc23)n1`, the inhibition turned out to be 2.68%.

In the case of `Fc1ccc(-c2c(-c3ccncc3)nc3n2CCS3)cc1`, the inhibition was 4.63%.

As to `O=C(Nc1n[nH]c2nc(-c3ccco3)ccc12)C1CC1`, the inhibition stood at 3.2%.

In the case of `C[C@@H](Oc1cc(-n2cnc3ccc(OCC4CCN(C)CC4)cc32)sc1C(N)=O)c1ccccc1Cl`, the inhibition is 10.2%.

Regarding `c1ccc(-c2n[nH]cc2-c2ccnc(-c3ccc(OCCN4CCOCC4)cc3)c2)nc1`, the inhibition is 5.98%.

In the case of `O=C1Nc2ccccc2/C1=C/Nc1ccc(-n2cncn2)cc1`, the inhibition is 33.6%.

Turning to `c1ccc(Oc2ccc(Nc3ncc(-c4ccccc4)o3)cc2)cc1`, the inhibition was 2.96%.

`CCN(CC)Cc1ccc(Nc2nccc(-c3cnn4ncccc34)n2)cc1`: the inhibition is 28.2%.

With `Cc1ccc(C(=O)NC(C)C)cc1-c1ccc(C(=O)NCC2CC2)cc1`, the inhibition was determined as 1.18%.

As for `COc1cc2ncn(-c3cc(OCc4cccs4)c(C(N)=O)s3)c2cc1OC`, the inhibition worked out at 6.14%.

Consider `O=C(Nc1ccc(Oc2ccc3[nH]c(NC(=O)c4ccccc4)nc3c2)cc1)Nc1cc(C(F)(F)F)ccc1F`, for which the inhibition is 7.47%.

Regarding `COc1ccc(-c2ccc3c(NC(=O)C4CC4)n[nH]c3n2)cc1`, the inhibition was 7.79%.

As for `COc1cc(Nc2ncc3c(C)nc(-c4cccc(C(F)(F)F)c4)n3n2)cc(OC)c1OC`, the inhibition was 11.8%.

`Fc1ccc(-c2ncn(C3CCNCC3)c2-c2ccnc(Oc3ccc(F)c(F)c3)n2)cc1`: the inhibition is 10.8%.

As to `NS(=O)(=O)c1ccc(N/N=C2\C(=O)Nc3ccc(C(=O)NCCCn4ccnc4)cc32)cc1`, the inhibition is 25.8%.

For the origin of these results see ChEMBL document CHEMBL1961873, “Compounds: GSK PKIS; Assays: Nanosyn kinase panel” (2012).
